Test results taken from the supplement of paper PMC8728848.
The full list was thinned out, with the strongest signals kept by preference.

What was measured:
Test in all cases: glycan array binding signal (z-score within array); higher = stronger binding
Conditions in all cases: glycan notation: IUPAC condensed, linker removed
[1] = target: Fuc(a1-2)Gal(b1-3)GalNAc(b1-3)Gal(a1-4)Gal(b1-4)Glc
How it was run: (§1)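 The Consortium for Functional Glycomics database supplied 3228 glycan arrays, of which those lacking an available protein sequence were dropped. The binding signal, a within-array Z-score, was averaged across arrays of the same protein sequence and across linkers. Negative scores can be read as non-binding.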

[2] = target: Fuc(a1-2)Gal(b1-3)GlcNAc(b1-3)[Gal(b1-4)GlcNAc(b1-6)]Gal(b1-4)Glc
How it was run: as §1

[3] = target: Fuc(a1-2)Gal(b1-3)[Fuc(a1-4)]GlcNAc(b1-2)Man(a1-3)[Fuc(a1-2)Gal(b1-3)[Fuc(a1-4)]GlcNAc(b1-2)Man(a1-6)]Man(b1-4)GlcNAc(b1-4)[Fuc(a1-6)]GlcNAc(b1-4)[Fuc(a1-6)]GlcNAc
How it was run: as §1

[4] = target: Fuc(a1-2)Gal(b1-4)GlcNAc(b1-3)GalNAc
How it was run: as §1

[5] = target: Fuc(a1-2)Gal(b1-4)GlcNAc(b1-3)[Fuc(a1-2)Gal(b1-4)GlcNAc(b1-6)]GalNAc
How it was run: as §1

[6] = target: Fuc(a1-2)Gal(b1-4)GlcNAc(b1-3)[Fuc(a1-3)[Gal(b1-4)]GlcNAc(b1-6)]Gal(b1-4)Glc
How it was run: as §1

[7] = target: Fuc(a1-2)Gal(b1-4)[Fuc(a1-3)]GlcNAc
How it was run: as §1

[8] = target: Fuc(a1-2)[Gal(a1-3)]Gal(b1-3)GlcNAc(b1-6)GalNAc
How it was run: as §1

[9] = target: Fuc(a1-2)[Gal(a1-3)]Gal(b1-4)GlcNAc(b1-2)Man(a1-3)[Fuc(a1-2)[Gal(a1-3)]Gal(b1-4)GlcNAc(b1-2)Man(a1-6)]Man(b1-4)GlcNAc(b1-4)GlcNAc
How it was run: as §1

[10] = target: Fuc(a1-2)[Gal(a1-4)]Gal(b1-4)GlcNAc
How it was run: as §1

[11] = target: Fuc(a1-2)[GalNAc(a1-3)]Gal(b1-4)GlcNAc(b1-6)GalNAc
How it was run: as §1

[12] = target: Gal(a1-3)Gal(b1-3)GlcNAc
How it was run: as §1

[13] = target: Gal(a1-3)Gal(b1-3)GlcNAc(b1-2)Man(a1-3)[Gal(a1-3)Gal(b1-3)GlcNAc(b1-2)Man(a1-6)]Man(b1-4)GlcNAc(b1-4)GlcNAc
How it was run: as §1

[14] = target: Gal(a1-3)[Gal(a1-4)]Gal(b1-4)GlcNAc
How it was run: as §1

[15] = target: Gal(a1-4)GlcNAc
How it was run: as §1

[16] = target: Gal(b1-3)GlcNAc(b1-3)Gal(b1-4)GlcNAc(b1-6)[Gal(b1-3)GlcNAc(b1-3)]Gal(b1-4)Glc
How it was run: as §1

[17] = target: Gal(b1-3)[Fuc(a1-4)]GlcNAc(b1-2)Man(a1-3)[Gal(b1-3)[Fuc(a1-4)]GlcNAc(b1-2)Man(a1-6)]Man(b1-4)GlcNAc(b1-4)[Fuc(a1-6)]GlcNAc
How it was run: as §1

[18] = target: Gal(b1-4)Glc
How it was run: as §1

[19] = target: Gal(b1-4)Glc6S
How it was run: as §1

[20] = target: Gal(b1-4)GlcNAc(b1-3)Gal(b1-3)GlcNAc
How it was run: as §1

[21] = target: Gal(b1-4)GlcNAc(b1-3)Gal(b1-4)GlcNAc(b1-2)[Gal(b1-4)GlcNAc(b1-3)Gal(b1-4)GlcNAc(b1-6)]Man(a1-6)[Gal(b1-4)GlcNAc(b1-3)Gal(b1-4)GlcNAc(b1-2)Man(a1-3)]Man(b1-4)GlcNAc(b1-4)[Fuc(a1-6)]GlcNAc
How it was run: as §1

[22] = target: Gal(b1-4)GlcNAc(b1-3)Gal(b1-4)GlcNAc(b1-3)Gal(b1-4)GlcNAc(b1-3)Gal(b1-4)GlcNAc(b1-3)Gal(b1-4)GlcNAc(b1-3)Gal(b1-4)GlcNAc(b1-2)Man(a1-3)[Gal(b1-4)GlcNAc(b1-3)Gal(b1-4)GlcNAc(b1-3)Gal(b1-4)GlcNAc(b1-3)Gal(b1-4)GlcNAc(b1-3)Gal(b1-4)GlcNAc(b1-3)Gal(b1-4)GlcNAc(b1-2)Man(a1-6)]Man(b1-4)GlcNAc(b1-4)GlcNAc
How it was run: as §1

[23] = target: Gal(b1-4)GlcNAc(b1-3)Gal(b1-4)GlcNAc(b1-3)GalNAc
How it was run: as §1

[24] = target: Gal(b1-4)GlcNAc(b1-3)[Gal(b1-4)GlcNAc(b1-6)]Gal(b1-4)GlcNAc
How it was run: as §1

[25] = target: Gal4S(b1-4)GlcNAc
How it was run: as §1

[26] = target: Gal6S(b1-3)GlcNAc
How it was run: as §1

[27] = target: GalNAc(b1-3)Gal(a1-4)Gal(b1-4)GlcNAc(b1-3)Gal(b1-4)Glc
How it was run: as §1

[28] = target: GalNAc(b1-4)Gal(b1-4)Glc
How it was run: as §1

[29] = target: GalNAc6S(b1-4)GlcNAc
How it was run: as §1

[30] = target: GlcNAc(a1-4)Gal(b1-4)GalNAc
How it was run: as §1

[31] = target: GlcNAc(a1-4)Gal(b1-4)GlcNAc
How it was run: as §1

[32] = target: GlcNAc(a1-4)Gal(b1-4)GlcNAc(b1-3)Gal(b1-4)GlcNAc(b1-3)Gal(b1-4)GlcNAc
How it was run: as §1

[33] = target: GlcNAc(b1-2)Man(a1-3)[GlcNAc(b1-2)Man(a1-6)]Man(b1-4)GlcNAc(b1-4)[Fuc(a1-6)]GlcNAc
How it was run: as §1

[34] = target: GlcNAc(b1-2)Man(a1-3)[GlcNAc(b1-4)][GlcNAc(b1-2)Man(a1-6)]Man(b1-4)GlcNAc(b1-4)[Fuc(a1-6)]GlcNAc
How it was run: as §1

[35] = target: Man(a1-3)[Man(a1-6)]Man(a1-6)[Man(a1-3)]Man(b1-4)GlcNAc(b1-4)GlcNAc
How it was run: as §1

[36] = target: Man(b1-4)GlcNAc
How it was run: as §1

[37] = target: Neu5Ac(a2-3)Gal(b1-3)GalNAc(b1-3)Gal(a1-4)Gal(b1-4)Glc
How it was run: as §1

[38] = target: Neu5Ac(a2-3)Gal(b1-4)GlcNAc(b1-2)Man(a1-3)[GlcNAc(b1-4)][Neu5Ac(a2-3)Gal(b1-4)GlcNAc(b1-2)Man(a1-6)]Man(b1-4)GlcNAc(b1-4)GlcNAc
How it was run: as §1

[39] = target: Neu5Ac(a2-3)Gal(b1-4)GlcNAc(b1-3)Gal(b1-4)GlcNAc(b1-3)Gal(b1-4)GlcNAc(b1-2)Man(a1-3)[Neu5Ac(a2-3)Gal(b1-4)GlcNAc(b1-3)Gal(b1-4)GlcNAc(b1-3)Gal(b1-4)GlcNAc(b1-2)Man(a1-6)]GalNAc
How it was run: as §1

[40] = target: Neu5Ac(a2-3)Gal(b1-4)GlcNAc(b1-3)[Neu5Ac(a2-3)Gal(b1-4)GlcNAc(b1-6)]GalNAc
How it was run: as §1

[41] = target: Neu5Ac(a2-3)GalNAc
How it was run: as §1

[42] = target: Neu5Ac(a2-3)[GalNAc(b1-4)]Gal(b1-4)GlcNAc
How it was run: as §1

[43] = target: Neu5Ac(a2-6)Gal(b1-4)GlcNAc(b1-2)Man(a1-3)[Man(a1-6)]Man(b1-4)GlcNAc(b1-4)GlcNAc
How it was run: as §1

[44] = target: Neu5Ac(a2-6)Gal(b1-4)GlcNAc(b1-2)Man(a1-6)[Man(a1-3)]Man(b1-4)GlcNAc(b1-4)GlcNAc
How it was run: as §1

[45] = target: Neu5Ac(a2-6)Gal(b1-4)GlcNAc(b1-2)[Neu5Ac(a2-6)Gal(b1-4)GlcNAc(b1-4)]Man(a1-3)[GlcNAc(b1-4)][Neu5Ac(a2-6)Gal(b1-4)GlcNAc(b1-4)Man(a1-6)]Man(b1-4)GlcNAc(b1-4)GlcNAc
How it was run: as §1

[46] = target: Neu5Ac(a2-6)Gal(b1-4)GlcNAc(b1-3)Gal(b1-4)GlcNAc(b1-3)Gal(b1-4)GlcNAc(b1-2)Man(a1-3)[Neu5Ac(a2-6)Gal(b1-4)GlcNAc(b1-3)Gal(b1-4)GlcNAc(b1-3)Gal(b1-4)GlcNAc(b1-2)Man(a1-6)]GalNAc
How it was run: as §1

[47] = target: Neu5Ac(a2-6)Gal(b1-4)GlcNAc(b1-3)Gal(b1-4)GlcNAc(b1-6)[Gal(b1-3)]GalNAc
How it was run: as §1

[48] = target: Neu5Ac(a2-6)Gal(b1-4)GlcNAc(b1-3)Gal(b1-4)[Fuc(a1-3)]GlcNAc(b1-3)Gal(b1-4)[Fuc(a1-3)]GlcNAc
How it was run: as §1

[49] = target: Neu5Ac(a2-6)Gal(b1-4)GlcNAc(b1-3)GalNAc
How it was run: as §1

[50] = target: Neu5Ac(a2-6)GlcNAc(b1-4)GlcNAc(b1-4)GlcNAc
How it was run: as §1

[51] = target: Neu5Ac(a2-8)Neu5Ac
How it was run: as §1

[52] = target: Neu5Ac(a2-8)Neu5Gc(a2-3)Gal(b1-4)GlcNAc
How it was run: as §1

[53] = target: Neu5Gc(a2-3)Gal(b1-4)GlcNAc
How it was run: as §1

B1: PX14375F-bfa-539-21-539 (Bacteroides fragilis) (protein)
chain: EDFLQKDPPSSPSQSVFWQKKSDFESALAGTYSVMYSGVFSQIMPCLDGLTDNAIVQHSEGTYGWAKTIAQGDLTPNQGGFVTDIYGNCYKGIARVHILMEQLDQYTGSDISADEKKFMLAQCKALRGYFYSWLYQCYKEVPVVTQSLDLNTMYQPKATRAEVLNRVMTDYDEAISELPDKLYSDSQTSGRFTVSAVKALKARILLFDAYDSNGKAISSKMEEVLTLLQSIKGYSLAARVRDNFISEKQLASPEIMFSVRFLRPNLTHSMDLYYGAWAVLDPTRNMVDAFECTDGKPWGESPLTVRPDESILYGNDDALKKAERAKMFMNRDRRLYESVNHSMMANFVDDGFKDEEVQVNESNNKGPTGFSALKYVQPTDVTPGYSTVSDADIVVLRYAHVLLMIAEAENEAHGATTTALNAINEVRTRSGQPAIEAGISQDDLRERIRNEWRIETCFEGLRYFQLKRWKLMDKRVNGVEDPAYPGYIKVYKPAFEFFPIPQSEIDKAGGVLKQDPAYE
[1]
  glycan array binding signal (z-score): 1.21
[2]
  glycan array binding signal (z-score): -0.583
[3]
  glycan array binding signal (z-score): 0.238
[4]
  glycan array binding signal (z-score): 0.334
[5]
  glycan array binding signal (z-score): 0.212
[6]
  glycan array binding signal (z-score): 0.539
[7]
  glycan array binding signal (z-score): -0.409
[8]
  glycan array binding signal (z-score): -0.329
[9]
  glycan array binding signal (z-score): 6.22
[10]
  glycan array binding signal (z-score): 2.7
[11]
  glycan array binding signal (z-score): -0.169
[12]
  glycan array binding signal (z-score): -0.042
[13]
  glycan array binding signal (z-score): 2.35
[14]
  glycan array binding signal (z-score): 3.97
[15]
  glycan array binding signal (z-score): -0.504
[16]
  glycan array binding signal (z-score): -0.107
[17]
  glycan array binding signal (z-score): 2.29
[18]
  glycan array binding signal (z-score): -0.577
[19]
  glycan array binding signal (z-score): 0.083
[20]
  glycan array binding signal (z-score): -0.243
[21]
  glycan array binding signal (z-score): 5.95
[22]
  glycan array binding signal (z-score): 4.05
[23]
  glycan array binding signal (z-score): 2.44
[24]
  glycan array binding signal (z-score): 0.637
[25]
  glycan array binding signal (z-score): -0.679
[26]
  glycan array binding signal (z-score): -0.321
[27]
  glycan array binding signal (z-score): -0.311
[28]
  glycan array binding signal (z-score): 0.504
[29]
  glycan array binding signal (z-score): -0.468
[30]
  glycan array binding signal (z-score): -0.334
[31]
  glycan array binding signal (z-score): 0.011
[32]
  glycan array binding signal (z-score): -0.081
[33]
  glycan array binding signal (z-score): -0.47
[34]
  glycan array binding signal (z-score): -0.471
[35]
  glycan array binding signal (z-score): -0.28
[36]
  glycan array binding signal (z-score): -0.448
[37]
  glycan array binding signal (z-score): -0.715
[38]
  glycan array binding signal (z-score): 0.245
[39]
  glycan array binding signal (z-score): 4.15
[40]
  glycan array binding signal (z-score): -0.205
[41]
  glycan array binding signal (z-score): -0.323
[42]
  glycan array binding signal (z-score): -0.459
[43]
  glycan array binding signal (z-score): -0.309
[44]
  glycan array binding signal (z-score): -0.518
[45]
  glycan array binding signal (z-score): -0.061
[46]
  glycan array binding signal (z-score): 2.67
[47]
  glycan array binding signal (z-score): -0.919
[48]
  glycan array binding signal (z-score): -0.045
[49]
  glycan array binding signal (z-score): -0.096
[50]
  glycan array binding signal (z-score): -0.585
[51]
  glycan array binding signal (z-score): -0.05
[52]
  glycan array binding signal (z-score): 15.8
[53]
  glycan array binding signal (z-score): -0.782
